An excerpt weighted towards active compounds, which were near 19% of everything screened.
KB-3-1 tox – KB-3-1 parental cell cytotoxicity; hit rate 1.4% among 400,000; KB-3-1 viability, CellTiter-Glo ATP luminescence, 72 h; Potency, µM (series often up to 46.1 µM), hits mostly cytotoxic; also: nearly all actives have a fitted effect of over 60% in size
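KB-3-1 parental drug-naive adenocarcinoma cells in DMEM/10% FBS, incubated 72 h at 37 C with pin-transferred compounds across a concentration series. Viability by CellTiter-Glo luminescence; concentration-response curves fitted after normalization.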
KB-V1 MDR tox – KB-V1 MDR subline cytotoxicity. KB-V1 MDR cells viability, CellTiter-Glo, 72 h. Potency, µM (titrated, usually from 46.1 µM), most hits filed as cytotoxic. hit rate 3.4% among 400,000; also: nearly all actives have a fitted effect of over 60% in size
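Potencies derive from concentration-effect curves fitted to normalized luminescence (CellTiter-Glo) of KB-V1 cells treated for 72 h at 37 degrees C in phenol-red-free DMEM containing 10% FBS.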
HT1080NT lethal – kills 2HG-producing HT-1080-NT fibrosarcoma cells; Potency, µM (doses to about 46.1 µM), inactives show top-dose activity, negative = less viability, actives largely listed as cytotoxic; hit rate 1.6% among 360,000; AID 686970; HT-1080-NT fibrosarcoma viability, CellTiter-Glo ATP luminescence, 48 h;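 also: NT is the 2HG producing partner of a matched IDH1 knockdown line; 0% = DMSO-treated cells and -100% = media-only wells without cells; nearly all actives have a fitted effect of over 55% in size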
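Viability of the 2HG-overproducing fibrosarcoma line after 48 hours of compound exposure at 37 degrees C was determined by luminescence with CellTiter-Glo, and concentration-effect curves were then fitted and categorized.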
DT40 TDP1 no CPT – qHTS for Inhibitors of human tyrosyl-DNA phosphodiesterase 1 (TDP1): qHTS in cells in absence of CPT; DT40 Tdp1-/- hTDP1 cells, no CPT, ATP luminescence, 48 h; Potency, µM (highest dose often 46.2 µM), inactives show at the highest dose activity change, negative = growth inhibition, actives largely listed as inhibitors; hit rate 15% among 420,000; AID 686978, 2013; also: nearly all actives have a fitted effect of over 55% in size
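Readout: luminescence from CellTiter-Glo after 30 min in the dark at RT. Cells: DT40 Tdp1-/- with stable hTDP1, 400/well. Exposure: compounds alone, ≥48 hr, 37 °C.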
HT1080 IDH1KD tx – kills HT-1080 cells with IDH1 knockdown. hit rate 2% among 360,000. Potency, µM (top dose mostly 46.1 µM), for inactives: at the highest dose activity, negative = toxicity, usual class: cytotoxic. HT-1080 IDH1 knockdown viability, ATP luminescence, 48 h. AID 686971;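 also: 0% = DMSO wells and -100% = cell-free medium wells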
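CellTiter-Glo luminescence after 48 h compound exposure at 37 degrees C of IDH1-knockdown HT-1080 cells in 5% FBS RPMI. %Activity scaled between DMSO wells and cell-free media wells, with curves fitted and assigned curve classes.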
DT40 TDP1 CPT – DT40-hTDP1 cell growth loss with CPT. chicken DT40 Tdp1-/-;hTDP1 cells + 20 nM CPT, ATP luminescence, 48 h. AID 686979. hit rate 12% among 420,000. Potency, µM (series often up to 46.2 µM), for inactives: top-dose activity change, negative = growth inhibition, actives largely listed as inhibitors; also: nearly all actives have a fitted effect of over 55% in size
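Cell growth measured by CellTiter-Glo luminescence after a minimum 48 h, 37 C compound exposure with 20 nM CPT in Tdp1-knockout DT40 cells stably expressing hTDP1, seeded 400/well; qHTS titration format.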
* marks the source's active call; other numbers are inactive results; i = inactive; u = inconclusive; x = not tested or not shown; [ ] = another dose, or the depositor's remark. Calls follow the shape of the dose curve; as a rule, active = well fitted curve in the direction sought with a large enough effect; inconclusive = small, poorly fitted or top-dose-only effect, or another doubt; inactive = no such curve, though single readings can be large; an effect the other way counts as inactive or inconclusive. Unless noted, % is scaled to controls: 0 for no effect and ±100 for the full control effect; potency is read from the fitted curve at half-maximal effect.

SMILES	KB-3-1 tox	KB-V1 MDR tox	HT1080NT lethal	DT40 TDP1 no CPT	HT1080 IDH1KD tx	DT40 TDP1 CPT
COc1cc2c(c(OC)c1O)-c1ccc(OC)c(=O)cc1C(NC(=O)C(F)(F)F)CC2 (stereo not given)	u	u	0.013µM*	0.164µM*	u	0.103µM*
O=C(CCC(=O)N1C[C@H]2C[C@@H](C1)c1cccc(=O)n1C2)NCc1ccc(F)cc1	i	i	12.0%	2.3%	0.2%	11.8%
O=C(Nc1ccccc1)Oc1ccccc1	i	u	-11.3%	-2.1%	1.9%	6.7%
O=c1[nH]c2ccccc2n1C1CCN(C(c2ccnc3ccccc23)c2nnnn2-c2ccc3c(c2)OCCO3)CC1 (stereo not given)	u	u	u	9.2µM*	16.4µM*	5.17µM*
Cc1c(C=O)c2ccccc2n1Cc1ccc([N+](=O)[O-])cc1	i	10.3µM*	-16.3%	-29.8%	-24.3%	u
Cn1nc(-c2ccc(C(=O)Nc3ccc(OC(F)(F)F)cc3)cc2)c2ccccc2c1=O	u	i	x	16.4µM*	x	9.2µM*
O=C(c1ccc2c(=O)n(Cc3ccc4c(c3)OCO4)c(=S)[nH]c2c1)N1CCC2(CC1)OCCO2	i	i	-0.1%	u	13.9%	23.1µM*
O=C(/C=C/c1ccccc1)c1c(O)n(CCc2ccccc2)c(=O)[nH]c1=O	14.6µM*	6.51µM*	-10.7%	2.59µM*	-22.5%	5.17µM*
CC[C@H]1CN(C)CCc2c([nH]c3ccccc23)C(=O)C[C@@H]1/C(=C\OC)C(=O)OC	i	i	-2.9%	-18.8%	1.3%	29.1µM*
COc1cc2c(c(OC)c1OC)-c1ccc(C(=O)O)cc1[C@@H](NC(C)=O)CC2	i	i	x	x	x	x
COC(=O)C1=C(c2ccc(OC)c(OC)c2)C[C@@H]2CC[C@H]1N2C(=O)N1CCOCC1	i	i	u	u	9.1%	20.6µM*
O=C(O)CCCO	x	x	x	-22.4%[92.5 µM]	x	16.1%[92.5 µM]
O=C(CCl)Nc1nccs1	u	u	u	5.8µM*	u	2.59µM*
O=C1CCO1	x	x	x	4.3%	x	5.1%
CO/C=C(/C(=O)OC)c1ccccc1Oc1cc(Oc2ccccc2C#N)ncn1	x	x	x	0.217µM*	x	0.243µM*
O=c1c2ccccc2nc(/C=C/c2cccc3ccccc23)n1-c1ccccc1Cl	u	u	x	10.3µM*	x	11.6µM*
COc1ccc(NC(=O)N2C[C@@H]3C[C@@H](C2)c2cccc(=O)n2C3)c(OC)c1	i	i	3.1%	-0.9%	5.1%	5.1%
Fc1ccc2c(c1)nnn2C1CCN(Cc2nnnn2C2CCCCC2)CC1	i	i	-27.5%	-20.0%	-0.5%	-4.2%
COC(=O)C(C)Oc1cc(C)cc2oc(=O)c3c(c12)CCC3 (stereo not given)	u	u	-7.4%	-6.0%	-21.7%	-14.1%
COC(=O)C1=C(c2ccc(F)cc2OCc2ccccc2)C[C@@H]2CC[C@H]1N2C(=O)NCc1ccc(OC)cc1	u	i	-16.5%	u	-16.0%	u
COc1ccc(C(=O)c2[nH]c(N)c(C(N)=O)c2-c2ccc(OC)c(OC)c2)cc1	i	i	24.9%	-19.1%	u	5.9%
C[C@]12CC[C@H]3[C@@H](CCC4=CC(=O)CC[C@@]43C)[C@@H]1CC[C@@H]2OC(=O)CCc1ccccc1	x	x	x	u	x	-13.3%[92.5 µM]
CC(C)c1ccc(C(=O)N2CCCC(c3cc(C(=O)Nc4ccccc4Cl)no3)C2)cc1 (stereo not given)	18.4µM*	u	21.7%	5.8µM*	1.2%	14.6µM*
C[C@]12CCC3C(CC[C@H]4CC(O)CC[C@]34C)C1CC/C2=N/NC(=O)c1ccncc1 (stereo not given in full)	i	i	-24.5%	23.1µM*	-1.1%	25.9µM*
O=C(Nc1nccs1)C(Cl)(Cl)Cl	i	i	-2.6%	-14.7%	-2.7%	-1.6%
SMILES	KB-3-1 tox	KB-V1 MDR tox	HT1080NT lethal	DT40 TDP1 no CPT	HT1080 IDH1KD tx	DT40 TDP1 CPT
CCC1(OC(=O)CN)C(=O)OCc2c1cc1n(c2=O)Cc2cc3ccccc3nc2-1 (stereo not given)	u	u	1.03µM*	0.0651µM*	0.731µM*	0.164µM*
COc1ccccc1N1CCN(Cc2c(F)cccc2F)CC1	i	14.6µM*	18.9%	-22.6%	-26.5%	-30.0%
Cc1cc(=O)[nH]c(CCl)n1	i	i	3.3%	u	-1.3%	u
N#CC(C#N)=NNc1ccc(-n2ccc(C(F)(F)F)n2)cc1	u	i	u	1.64µM*	4.61µM*	2.31µM*
O=c1c2ccccc2nc(-c2ccc(Cl)cc2Cl)n1-c1nccs1	i	i	u	13µM*	u	u
O=[N+]([O-])[N-][n+]1cnn(Cc2ccccc2)c1	i	i	-3.9%	5.8%	-4.9%	0.5%
CN(C)CCCOc1nn(Cc2ccccc2)c2ccccc12	i	u	u	23.1µM*	18.4µM*	u

Screening data as filed in PubChem.
